Bioassay records from PubChem.
S1P4 agonist = S1P4 receptor agonists, primary screen, cell-based; S1P4-expressing cell line, agonist reporter assay; 220,000 compounds, 0.35% hits; activation, % at 4.98 µM; AID 1509, 2009; in the data active = activation above about 11%
Target sequence (O95977 whole entry, looked up): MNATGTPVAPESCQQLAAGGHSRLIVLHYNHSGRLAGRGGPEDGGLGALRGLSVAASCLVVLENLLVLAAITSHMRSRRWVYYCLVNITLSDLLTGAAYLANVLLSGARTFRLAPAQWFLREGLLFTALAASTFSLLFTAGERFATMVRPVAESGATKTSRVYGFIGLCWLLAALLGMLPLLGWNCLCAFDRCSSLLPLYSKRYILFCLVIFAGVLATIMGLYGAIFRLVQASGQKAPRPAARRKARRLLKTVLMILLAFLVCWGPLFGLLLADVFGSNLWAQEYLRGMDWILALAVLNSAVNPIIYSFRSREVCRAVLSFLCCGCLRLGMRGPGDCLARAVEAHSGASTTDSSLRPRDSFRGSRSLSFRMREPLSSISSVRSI
S1P3 antag = S1P3 receptor antagonists, primary screen, cell-based. Sphingosine 1-phosphate receptor 3 (Homo sapiens), Q99500. CHO S1P3 NFAT-BLA reporter, FRET fluorescence, antagonist mode. inhibition, % at 4.98 µM. 170,000 compounds, 0.27% hits;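 active = inhibition above the plate cutoff, the mean inhibition of test wells on that plate plus 3 SD, cut at about 28% in these data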;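 also: cells challenged with S1P at its EC80 of 0.8 µM; blue over green emission ratio from cleaved BLA substrate after 4 h stimulation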
INS promoter inh = inhibitors of insulin promoter-driven GFP, primary screen, imaging, TRM-6 cells (human fetal islet line), eGFP reporter, cell count | reporter expression induced with tamoxifen | AID 1273, 2008 | 130,000 compounds, 0.9% hits | inhibition, % at 2 µM;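 active = inhibition above the mean plus 3 SD, with well images judged a real hit on visual review, cut at about 60% in these data, passing the limit was not always enough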
Hsp70 act = Hsp70 transcriptional activators, primary screen, cell-based, HeLa, Hsp70 promoter luciferase, luminescence, 10 µM | HeLa Hsp70 promoter luciferase reporter; scaled: vehicle 0, proteasome-inhibitor control 100% | 200,000 compounds, 0.04% hits | AID 1203, 2008 | activation, % at 10 µM;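 active = activation above the mean across all tested compounds plus 3 SD, cutoff set per campaign, cut at about 5.5% in these data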
S1P4 antag = S1P4 receptor antagonists, primary screen, cell-based; Sphingosine 1-phosphate receptor 4 (Homo sapiens), O95977; S1P4-expressing cells, antagonist mode, reporter read-out; inhibition, % at 4.98 µM; 220,000 compounds, 0.26% hits; AID 1510, 2009; in the data active = inhibition above about 29%
Insulin prom up = insulin promoter activators in MIN6 cells, imaging, high-content screening, mouse beta cells. MIN6 insulin promoter-GFP reporter; stronger effect = higher value. z-score at 5 µM. 190,000 compounds, 0.3% hits. AID 1625, 2009;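 active = z-score above 3 at 5 µM with at least 500 cells counted in the well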
Hits are given with their value; 0 = inactive; - = no result given. Only some compounds are listed: those with a hit (about 1.5% of all), similar ones and a draw of the others.

SMILES	S1P4 agonist	S1P3 antag	INS promoter inh	Hsp70 act	S1P4 antag	Insulin prom up
CCCCCN1N=C(C)CC1=O	0	0	67	0	0	0
COc1cc(C(=O)Nc2cc(-c3nc4cc(C)ccc4o3)ccc2C)cc(OC)c1OC	0	0	0	0	0	0
CCC(C)(C(=O)NC1CCCC1)N(C(=O)CNC(C)=O)c1ccccc1 (stereo not given)	0	-	-	0	0	3.5
CSc1c(CC(=O)Nc2ccccc2)n(Cc2ccccc2)c2ccccc12	0	0	-	0	0	0
COc1cccc(-n2nnnc2SCC(=O)Nc2ccc(C(C)=O)cc2)c1	0	-	0	0	0	0
Cc1csc(NC(=O)CN2C(=O)c3ccccc3C2=O)c1C(N)=O	0	0	-	-	0	0
Cc1ccccc1-c1nnc(-c2ccc(Cl)cc2)o1	0	-	0	0	0	3.5
CC(=O)Nc1ccc(NS(=O)(=O)c2ccc(Cl)c(C(=O)O)c2)cc1	0	0	79	0	0	0
O=C(COC(=O)CC12CC3CC(CC(C3)C1)C2)Nc1ncc(Cl)cc1Cl	0	-	100	0	0	0
O=C1C=C(NCc2ccc(Cl)cc2)CCC1	0	0	-	0	0	0
CCCCNC(=S)NC(=O)c1ccc(Cl)cc1Cl	0	-	-	0	0	3.1
CC1=C(C(=O)Nc2ccc(Br)cc2)C(c2ccco2)NC(=O)N1 (stereo not given)	0	-	67.7	0	0	0
COc1ccc(-c2cc(C(F)(F)F)nc(S(=O)(=O)CCCC(=O)Nc3cccnc3Cl)n2)cc1OC	0	0	0	0	29.2	0
CN(C)c1nc(N)nc(-c2nc3ccccc3s2)n1	0	60	0	0	0	-
O=C(O)c1ccccc1Sc1c([N+](=O)[O-])cc(C(F)(F)F)cc1[N+](=O)[O-]	0	0	73	0	0	0
COc1cccc(C2CC(c3cccc(Br)c3)n3nc(N)nc3N2)c1 (stereo not given)	0	0	-	0	0	0
Nc1nc(Cl)nc2c1ncn2[C@@H]1O[C@H](CO)[C@@H](O)[C@H]1O	0	0	0	0	0	-
O=C1c2cccc3c(N4CCCCC4)ccc(c23)C(=O)N1c1ccc(O)cc1	0	0	-	0	0	6.1
CC(=O)Nc1cccc(NC(=O)CSc2nnnn2C(C)C)c1	0	0	0	0	0	-
CCOC(=O)CN1CC23C=CC(O2)C(C(=O)Nc2cc(OC)ccc2OC)C3C1=O (stereo not given)	0	0	-	0	0	4.2
O=C(COC(=O)C12CC3CC(CC(C3)C1)C2)Nc1ncc(Cl)cc1Cl	0	-	0	0	0	0
CC(O)CCC(=O)NCCNC(=O)CCC(C)O (stereo not given)	0	0	0	0	0	0
COc1ccccc1C1NC(=O)CS1 (stereo not given)	0	0	-	0	0	0
COc1ccc(C2OCC3(CO2)SC(=O)NC3=O)cc1 (stereo not given)	0	0	73	0	0	-
c1ccc2c(NCCCN3CCOCC3)c3ccccc3nc2c1	11	0	-	0	0	0
SMILES	S1P4 agonist	S1P3 antag	INS promoter inh	Hsp70 act	S1P4 antag	Insulin prom up
Cc1ccccc1CN1C(=O)C(C)S/C1=N/N=C/c1ccco1 (stereo not given)	0	0	-	-	0	0
Cc1ccc(/C=C/c2nc3ccccc3[nH]2)o1	0	0	71	0	0	0
CCC(/C=N/NC(=O)C(N)=O)CC	0	0	0	0	0	0
O=C(Nc1ccc(N2CCOCC2)cc1)Nc1ccc2nc(-c3ccco3)c(-c3ccco3)nc2c1	0	56.8	0	0	0	0
COc1ccc(CNC(=O)C2CC(c3cccc(OC)c3)=NO2)cc1 (stereo not given)	0	0	73	0	0	0
O=S(=O)(c1ccccc1)c1cnc(-c2ccccc2)nc1N1CCCCC1	0	0	-	0	0	0
CC1=C(C(=O)Nc2ccc(C)cc2)C(c2ccco2)NC(=O)N1 (stereo not given)	0	-	0	0	0	-
COC(=O)/C=C1\NCCNC1=O	0	0	-	-	0	0
CCc1nnc2c3cnn(-c4ccccc4)c3ncn12	0	0	78	0	0	0
CCOC(=O)n1c(O)c(N=NC(N)=S)c2cc(C)ccc21	0	0	-	-	0	0
COC(=O)C1=C(N)Oc2cc(C)n(Cc3ccccc3)c(=O)c2C1c1ccccc1 (stereo not given)	0	-	0	0	0	0
C[N+]1(CCC(=O)c2ccccc2)CCCCC1	0	0	64	0	0	0
CCOC(=O)c1ccc2nc(C)c(C)nc2c1	0	0	-	-	0	0
Cn1nnnc1Sc1nc(-c2cccnc2)nc2ccccc12	-	0	-	-	-	-
COc1cc2c(cc1OC)-c1cc(NC3CCCC3)nc(=O)n1CC2	0	0	0	0	0	0
COc1ccc(C(=O)c2ccc(OC)c3cccc(O)c23)cc1OC	0	-	0	0	0	0
Nc1c2c(nc3ccc(Br)cc13)N(Cc1ccccc1)CC2	0	0	69	0	0	-
COC(=O)C1=C(C)NC(=O)/C1=C\c1cc(C)n(-c2ccccc2C)c1C	0	-	71.4	0	0	0
O=C(Cn1cnc2ccccc2c1=O)Nc1ccc(-c2nnc3n2CCCCC3)cc1	0	0	93	0	0	-
CCOC(=O)COc1cccc2c(=O)n(CC(N)=O)ccc12	0	0	-	-	0	0
CCOC(=O)C1C(=O)C=C(/C=C/c2ccc(N(C)C)cc2)CC1c1ccccc1 (stereo not given)	0	0	-	0	0	9.81
O=C(NCc1cn2ccccc2n1)c1ccco1	0	-	-	0	0	3.7
Cc1ccc(-n2c3nc(=O)[nH]c(=O)c-3cc3c(C)nn(-c4ccccc4)c32)c(C)c1	0	0	0	0	0	0
CCOC(=O)c1cnn(-c2cc(C)nc3c(-c4ccccc4)cnn23)c1N	0	0	0	0	0	3.6
COC(=O)c1ccc(C2C(C#N)=C(N)Oc3cc(C)n(C)c(=O)c32)cc1 (stereo not given)	0	0	76.3	0	0	0
SMILES	S1P4 agonist	S1P3 antag	INS promoter inh	Hsp70 act	S1P4 antag	Insulin prom up
O=c1c2c(nc3nc(Cc4ccccc4)[nH]n13)CCC2	0	0	92.3	0	0	-
O=C(NC(Cc1c[nH]c2ccccc12)C(=O)O)c1ccc(F)cc1 (stereo not given)	0	0	-	0	0	0
CCN(CC)c1ccc(/C=N/NC(=O)c2cc(C)nc3ccccc23)cc1	0	0	-	-	0	-
Cc1ccccc1NC(=S)c1nc2ccccc2[nH]1	0	0	97.4	0	0	0
O=C1NCCN(Cc2ccc(Cl)c(F)c2)C1CC(=O)N1CCCCO1 (stereo not given)	0	0	0	0	0	-
Cc1scc(C(=O)O)c1-c1c(C(=O)O)csc1C	0	0	0	0	0	0
